# How the values were obtained:
# Conditions in all cases: concentration: 1 μM, replicates: in singlicate; n = 1
# CSNK1G1 = tested on: CSNK1G1
# CSNK1G2 = tested on: CSNK1G2
# CSNK1G3 = tested on: CSNK1G3
# CSNK2A1 = tested on: CSNK2A1
# CSNK2A2 = tested on: CSNK2A2
# CTK = tested on: T1, CTK
# T1 construct: gene MATK
# DAPK1 = tested on: DAPK1
# DAPK2 = tested on: DAPK2
# DAPK3 = tested on: DAPK3
# DCAMKL1 = tested on: T2, DCAMKL1
# T2 construct: gene DCLK1
# DCAMKL2 = tested on: T3, DCAMKL2
# T3 construct: gene DCLK2
# DCAMKL3 = tested on: T4, DCAMKL3
# T4 construct: gene DCLK3
# DDR1 = tested on: DDR1
# DDR2 = tested on: DDR2
# DLK = tested on: T5, DLK
# T5 construct: gene MAP3K12
# DMPK2 = tested on: T6, DMPK2
# T6 construct: gene CDC42BPG
# DMPK = tested on: DMPK
# DRAK1 = tested on: T7, DRAK1
# T7 construct: gene STK17A
# DRAK2 = tested on: T8, DRAK2
# T8 construct: gene STK17B
# DYRK1A = tested on: DYRK1A
# 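Note: KINOMEscan kinase panel screen.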
SMILES,%Inh (CSNK1G1),%Inh (CSNK1G2),%Inh (CSNK1G3),%Inh (CSNK2A1),%Inh (CSNK2A2),%Inh (CTK),%Inh (DAPK1),%Inh (DAPK2),%Inh (DAPK3),%Inh (DCAMKL1),%Inh (DCAMKL2),%Inh (DCAMKL3),%Inh (DDR1),%Inh (DDR2),%Inh (DLK),%Inh (DMPK2),%Inh (DMPK),%Inh (DRAK1),%Inh (DRAK2),%Inh (DYRK1A)
O=C(Nc1cccc(Oc2ccc3nc(NC(=O)C4CC4)cn3n2)c1)c1ccccc1C(F)(F)F,8%,0%,26%,0%,0%,0%,0%,5%,7%,39%,0%,0%,98.9%,88%,7%,17%,0%,0%,21%,12%
Cc1ccc(C(=O)Nc2ccc(Nc3ccnc4cc(-c5nccs5)ccc34)cc2O)cc1.Cl [GW494702],0%,0%,4%,0%,100%,8%,0%,0%,10%,0%,0%,0%,22%,46%,69%,0%,0%,5%,0%,3%
COC(=O)Nc1nc2cc(Oc3ccc(NC(=O)Nc4cc(C(F)(F)F)ccc4F)cn3)ccc2[nH]1.Cl.Cl [GW681170],10%,6%,18%,0%,72%,0%,51%,0%,9%,11%,15%,3%,100%,97.1%,35%,0%,0%,16%,0%,0%
Nc1ncc(-c2cccnc2)c2scc(-c3ccc4c(c3)CCN4C(=O)Cc3ccccc3)c12 [GSK683281],32%,9%,58%,77%,28%,9%,0%,0%,27%,20%,1%,34%,63%,0%,6%,72%,4%,1%,0%,23%
Nc1ncc(-c2ccc3nccc(-c4ccncc4)c3c2)cc1S(=O)(=O)N1CCOCC1 [GSK1627798],0%,0%,8%,5%,1%,0%,0%,2%,9%,0%,22%,0%,0%,0%,32%,0%,0%,0%,0%,28%
Cc1ccc(C(=O)N2CC[C@@H](O)C2)cc1-n1c(C)cc(OCc2ccc(F)cc2F)c(Br)c1=O,0%,0%,0%,0%,0%,0%,3%,0%,7%,40%,0%,0%,99%,94.6%,0%,0%,0%,0%,0%,0%
O=C(O)C(F)(F)F.O=C(O)C(F)(F)F.O=c1[nH]ccc2nc(N[C@@H]3CCCNC3)nc(Nc3ccc(S(=O)(=O)N4CCOCC4)cc3)c12 [GSK2177277],96.3%,98.8%,99.2%,98.7%,98.9%,69%,98.2%,98.1%,99.3%,98.1%,100%,99.5%,18%,82%,95.6%,92.7%,99.7%,98.4%,94%,84%
CSc1cccc2c(-c3ccncn3)c(-c3ccc(F)cc3)nn12 [GW514786],3%,10%,21%,0%,13%,0%,0%,0%,0%,5%,20%,0%,78%,63%,24%,59%,13%,0%,0%,18%
Cl.NC(=O)c1cccc(Nc2nccc(Nc3ccc(Oc4c(Cl)cccc4Cl)c(Cl)c3)n2)c1 [GW659009],0%,2%,7%,3%,45%,34%,24%,8%,44%,0%,0%,0%,0%,0%,0%,64%,0%,0%,0%,3%
Cn1cc(-c2ccc3c(c2)CCN3C(=O)Cc2cccc(Cl)c2)c2c(N)ncnc21 [GSK2606590],31%,0%,29%,8%,30%,0%,1%,5%,0%,12%,19%,0%,99.5%,57%,51%,53%,0%,0%,0%,11%
CCS(=O)(=O)c1ccc(OC)c(Nc2nccc(-c3c(-c4cccc(NC(=O)c5c(F)cccc5F)c4)nn4ncccc34)n2)c1 [GSK326180],15%,4%,15%,0%,0%,0%,9%,0%,9%,3%,0%,1%,90%,8%,0%,78%,0%,0%,1%,12%
Cc1ccc(S(=O)(=O)Nc2ccc(Nc3nccc(Nc4cccc5[nH]ncc45)n3)cc2)cc1 [GSK581271],0%,0%,7%,0%,0%,0%,0%,0%,5%,12%,5%,21%,82%,36%,0%,0%,0%,61%,7%,16%
Cn1cc(-c2[nH]c3cc(NC(=O)[C@H](N)C4CCCCC4)cc4c3c2C=NNC4=O)cn1,0%,0%,2%,68%,77%,0%,99.8%,98.7%,99.7%,46%,24%,99.4%,0%,39%,94.8%,0%,82%,99.6%,99.9%,79%
Cc1ccc(F)c(C(=O)Nc2cccc(-c3nn4ccccc4c3-c3ccnc(Nc4cccc(F)c4)n3)c2)c1F [GSK361061],10%,12%,27%,20%,10%,27%,0%,10%,14%,0%,13%,70%,100%,87%,7%,85%,13%,0%,0%,11%
COCCOCCOc1cc2ncc3c4ccc(C#N)cc4[nH]c3c2cc1OC,0%,24%,17%,75%,95.3%,0%,0%,7%,15%,20%,14%,66%,0%,0%,71%,0%,3%,100%,100%,99%
Cn1cc(-c2ccc3c(c2)CCN3C(=O)Cc2cccc(F)c2)c2c(N)ncnc21 [GSK2603358],28%,0%,38%,0%,0%,0%,0%,0%,12%,14%,0%,32%,69%,30%,22%,50%,0%,0%,0%,15%
O=C(Nc1cccc(-c2nn3ncccc3c2-c2ccnc(Nc3ccccc3)n2)c1)c1c(F)cccc1F [GSK198271],19%,0%,26%,8%,11%,27%,11%,0%,1%,18%,0%,20%,100%,91.8%,8%,99.8%,0%,0%,0%,18%
COc1cc(Nc2nccc(N3CCC(NC(=O)Nc4cccc(C(C)=O)c4)C3)n2)cc(OC)c1OC (stereo not shown) [GSK1379753],12%,0%,21%,13%,16%,0%,5%,0%,13%,20%,0%,0%,6%,8%,42%,25%,0%,0%,10%,14%
COc1cccc(NC(=O)NC2CCN(c3ccnc(Nc4cc(OC)c(OC)c(OC)c4)n3)C2)c1 (stereo not shown) [GSK1379763],0%,0%,14%,12%,7%,0%,5%,0%,17%,0%,0%,0%,22%,24%,46%,27%,0%,0%,0%,0%
Cc1ccc(C)c(NC(=O)NC2CCN(c3ccnc(Nc4ccc(F)cc4)n3)C2)c1 (stereo not shown) [GSK1379720],0%,15%,12%,0%,0%,0%,0%,0%,0%,6%,0%,3%,0%,25%,0%,0%,0%,10%,0%,10%

# Reference: paper PMC5540273 (PLoS ONE, 2017)
